Compound activity (PubChem BioAssay)
Sampled rows, rich in hits. Any-hit rate of the full collection: about 3%.
TR SRC2 fluor cs: alters Texas Red total fluorescence, flagging assay interference. TRb/SRC2 Texas Red total fluorescence interference. Potency, µM (titrated, usually from 106 µM), for inactives: at the top dose fluorescence change, negative = quenching. hit rate 0.29% among 280,000. AID 1479; active = well fitted curve in either direction with a large enough effect; inconclusive = small, poorly fitted or top-dose-only effect
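Flags fluorescent or light-absorbing compounds by total fluorescence, S + 2P, at 555 nm excitation and 632 nm emission. Mixture: 20 nM Texas Red SRC2 peptide, 0.6 uM human TRb LBD, 1 uM T3, 5% DMSO; compound exposure 5 h at ambient temperature.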
Tau fibril ThT: inhibitors of human tau fibril formation, thioflavin T binding; AID 1460; recombinant tau K18 P301L, heparin-induced fibrillization, ThT fluorescence; Potency, µM (top dose mostly 57.4 µM), inactives show at the highest dose activity, negative = inhibition, actives largely listed as inhibitors; hit rate 2.1% among 270,000; P10636; also: nearly all actives have a fitted effect of over 55% in size
Target sequence (P10636 561-689 P618L limits assumed): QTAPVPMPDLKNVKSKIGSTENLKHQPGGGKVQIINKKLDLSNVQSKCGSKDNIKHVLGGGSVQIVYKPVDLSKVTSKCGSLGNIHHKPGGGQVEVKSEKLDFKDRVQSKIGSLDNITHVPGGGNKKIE
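Fibril formation assay: tau K18 P301L at 15 uM with trace Alexa 594 label, heparin inducer 20 uM, pH 7 sodium acetate buffer, 37 C for 6 hr; endpoint ThT signal.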
TRb SRC2 PPI: disrupts binding of human TR beta to SRC2; P10828; TRbeta-SRC2 peptide binding, fluorescence polarization; receptor liganded with 1 µM T3; Potency, µM (titrated, usually from 106 µM), for inactives: top-dose activity change, negative = inhibition, hits mostly inhibitors; hit rate 0.065% among 280,000; AID 1469;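 also: plate controls were bound peptide for no effect and peptide without receptor for full effect; nearly all actives have a fitted effect of over 50% in size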
Target sequence (P10828 whole entry, looked up): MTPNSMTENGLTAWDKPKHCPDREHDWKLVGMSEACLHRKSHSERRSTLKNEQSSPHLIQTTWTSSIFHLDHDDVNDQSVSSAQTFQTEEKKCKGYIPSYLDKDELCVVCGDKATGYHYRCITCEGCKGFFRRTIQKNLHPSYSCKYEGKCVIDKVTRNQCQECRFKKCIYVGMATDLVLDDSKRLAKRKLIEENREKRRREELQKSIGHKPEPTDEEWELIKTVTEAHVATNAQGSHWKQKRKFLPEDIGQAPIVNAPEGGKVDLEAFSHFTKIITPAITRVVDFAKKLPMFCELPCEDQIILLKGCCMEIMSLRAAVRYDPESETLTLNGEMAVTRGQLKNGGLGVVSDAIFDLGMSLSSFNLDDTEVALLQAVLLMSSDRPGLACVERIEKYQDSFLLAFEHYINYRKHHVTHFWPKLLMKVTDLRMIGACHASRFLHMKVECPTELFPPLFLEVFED
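Fluorescence polarization of 20 nM Texas Red SRC2 peptide with 0.6 uM human TRb ligand-binding domain, in Tris buffer with 1uM T3 and 5% DMSO. Incubated 5 hr ambient; normalized to unbound and bound controls.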
Tau fluor counter: counter-screen for tau fibril formation inhibitors; tau K18 P301L (four-repeat tau fragment) Alexa594 fluorescence, heparin fibrillization; Potency, µM (top dose mostly 57.7 µM), inactives show at the top dose activity change, negative = decrease; hit rate 0.93% among 280,000; AID 1463; also: nearly all actives have a fitted effect of over 55% in size
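Human K18 P301L tau (15 uM unlabeled plus 0.24 uM Alexa 594-labeled, final) in 100 mM sodium acetate pH 7 was mixed with compound and 20 uM heparin and incubated 6 hr at 37 C.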
Tau fibril FP: inhibitors of human tau fibril formation; Potency, µM (doses to about 57.7 µM), without a hit: top-dose activity, negative = inhibition, hits mostly inhibitors; K18 P301L tau heparin fibrillization, Alexa594 FP, 6 h; hit rate 0.39% among 280,000; P10636; also: nearly all actives have a fitted effect of over 55% in size
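K18 P301L tau (15 uM unlabeled/0.24 uM Alexa 594-labeled, final) + compound + heparin 20 uM final; 100 mM NaOAc pH 7; 6 hr 37 C; ThT 30 uM final added, 1 hr RT; FP ex 555/em 632 nm.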
* hit, by the source's call; u = inconclusive; x = not tested or not shown; [ ] = dose if it differs, or a comment. Unless noted, calls follow the shape of the dose curve; as a rule, active = well fitted curve in the direction sought with a large enough effect; inconclusive = small, poorly fitted or top-dose-only effect, or another doubt; inactive = no such curve, though single readings can be large; an effect the other way counts as inactive or inconclusive. Unless noted, % is scaled to controls: 0 for no effect and ±100 for the full control effect; potency is read from the fitted curve at half-maximal effect.

SMILES | TR SRC2 fluor cs | Tau fibril ThT | TRb SRC2 PPI | Tau fluor counter | Tau fibril FP
Cc1cc(/C=N/n2cnnc2)c(O)c([N+](=O)[O-])c1 | -8.8% | 3.98µM* | -0.8% | -5.5% | 11.0%
Cc1cc(O)c2c(c1O)C(=O)C(O)=C(O)C2=O | -2.9% | 12.6µM* | -0.7% | u | 17.8µM*
CCCC(=O)NC(NC(=S)Nc1ccc(S(N)(=O)=O)cc1)C(Cl)(Cl)Cl (stereo not given) | -2.2% | 0.6% | 5.1% | -5.4% | -4.9%
CC1(C)CC(=O)c2cc(-c3nc(-c4ccccc4)cs3)c(=O)[nH]c2C1 | -7.1% | 4.5% | 1.8% | -7.9% | 0.2%
COc1cccc(NC(=O)Nc2cc(C(=O)O)ccc2C)c1 | -1.3% | u | -11.5% | -2.2% | 4.4%
COc1ccc(OC)c(C2CC(=O)NC(SC)=C2C#N)c1 (stereo not given) | -4.8% | -10.9% | 6.3% | -8.3% | -9.9%
COc1ccc(/C=C/C(=O)Nc2sc(C)c(C)c2C(=O)O)cc1 | -7.6% | 2.24µM* | -2.0% | u | -0.5%
O=C(/C=C\Nc1ccc2c(c1)OCO2)c1ccc(Cl)s1 | -0.4% | 2.82µM* | 0.5% | -17.0% | -4.0%
CC(C)C[C@H](NC(=O)c1[nH]cnc1C(=O)Nc1ccc(CNC(=O)OC(C)(C)C)cc1)C(=O)OCc1ccccc1 | -0.7% | 11.7% | 4.8% | u | 10µM*
COc1cc2ncc3c(-c4ccccc4)nn(-c4ccc(C)cc4)c3c2cc1OC | 0.0% | -6.0% | 7.7% | 1.7% | 15.6%
FC(F)(F)c1cccc(NC(=S)NCC2COc3ccccc3O2)c1 (stereo not given) | -1.5% | -11.7% | 8.9% | u | 25.1µM*
O=C(O)c1cc(N=Nc2ccc(-c3ccc(N=Nc4ccc(O)c(C(=O)O)c4)cc3)cc2)ccc1O | 28.2µM*[quencher] | x | u | x | x
Cc1ccc(Nc2c(-c3ccccc3O)nc3cnccn23)cc1 | -1.1% | -17.2% | -2.6% | 17.8µM*[quencher] | 10.3%
Fc1ccc(/C=N/Nc2nnnn2-c2ccccc2)cc1 | 1.3% | 0.6% | 5.9% | -0.8% | -3.9%
O=C(/C=C/c1cccc([N+](=O)[O-])c1)c1ccccc1 | -0.9% | u | -3.8% | -8.2% | 9.7%
COc1ccc(CCN2C(=O)CN(C3CCC(C)CC3)C(=O)C2c2ccc(OC(C)C)c(OC)c2)cc1OC (stereo not given) | 0.5% | -11.6% | 1.5% | 1.8% | 3.3%
Cc1ccc(C(=O)CSC2=C(C#N)C(c3ccco3)C3=C(CCCC3=O)N2)cc1 (stereo not given) | 2.6% | 15.8µM* | 3.6% | -29.5% | 10.6%
CCN(CC)c1ccc(NC2=C(Cl)C(=O)c3ccccc3C2=O)cc1 | -29.9% | 2.82µM* | 28.2µM* | 2.24µM*[quencher] | 5.01µM*
Cc1ccc2[nH]c(-c3cccc(N)c3)cc2c1 | -8.9% | 10µM* | -0.3% | 14.1µM*[quencher] | u
CN(C)/C=C/c1oc2ccc(O)cc2c1[N+](=O)[O-] | -9.7% | 11.2µM* | -9.4% | -12.6% | 4.7%
Nc1nc(Nc2cccc(Cl)c2)nc(NCc2ccco2)c1[N+](=O)[O-] | 0.7% | u | 1.3% | u | 28.2µM*
COC(=O)C#CC(=O)OC | -0.7% | x | 0.5% | x | x
COc1ccc2c(c1)cc1c(=O)n(CC(=O)NCCc3ccccc3)nc(C)n12 | 5.2% | -4.1% | 0.0% | -5.7% | -2.8%
COc1ccc(C(=O)NCC(c2ccc(N(C)C)cc2)N2CCc3ccccc32)cc1 (stereo not given) | -2.3% | 15.8µM* | -4.5% | u | u
CC(=O)Nc1ccc(S(=O)(=O)Nc2nnc(CC(C)(C)C)s2)cc1 | -5.9% | 3.98µM* | -1.9% | -33.0% | 18.1%
SMILES | TR SRC2 fluor cs | Tau fibril ThT | TRb SRC2 PPI | Tau fluor counter | Tau fibril FP
CC(C)=CCc1c(O)ccc(C(=O)Cc2ccccc2)c1O | -3.3% | -17.2% | 0.3% | u | 14.1µM*
C(=N\Nc1nc2ccccc2[nH]1)/c1ccc2c(c1)OCCO2 | -7.6% | 3.98µM* | -1.0% | u | 12.1%
Cc1[nH]n(-c2ccccc2)c(=O)c1N=Nc1nccs1 | -5.5% | 12.6µM* | -4.1% | -28.3% | 8.1%
COc1cccc(C2CC(=O)N3CN(c4ccccc4F)CSC3=C2C#N)c1 (stereo not given) | -0.7% | u | -1.1% | -14.8% | -7.6%
CC(=O)Nc1ccc(NC(=O)Nc2ccc3c(c2)N(C)C(=O)CS3)cc1 | 0.9% | -14.2% | 1.7% | -19.5% | 2.6%
CC1=NN(C(N)=S)C(=O)C1N=Nc1c(C)cc(C)cc1C (stereo not given) | -3.3% | 4.47µM* | -6.9% | -21.5% | 2.9%
CCCCc1nc2c(c3c1C[C@H](C)OC3)CN(C(=O)c1cc(I)ccc1F)CC2 | -1.8%[11.2 µM] | -12.5%[11.5 µM] | -0.2%[11.2 µM] | -19.6%[11.6 µM] | -3.5%[11.6 µM]
O=C1[C@@H]2[C@H]3[C@H](O)[C@H](O)C/C(=N/OCc4ccccc4)[C@H]3CC[C@H]2C(=O)N1c1ccc(F)cc1F | -0.6%[11.2 µM] | -6.0%[11.5 µM] | 0.0%[11.2 µM] | -6.7%[11.6 µM] | -5.6%[11.6 µM]
C=CCC(O)(C#Cc1ccccc1)c1ccccc1 (stereo not given) | -1.0% | 0.0% | -0.5% | -2.9% | 1.7%
Cc1ccc(Nc2cc(C)nc(NCc3ccccc3)n2)cc1 | -1.8% | u | 1.4% | u | 5.5%
COc1ccc(NS(=O)(=O)c2ccc3nc(COc4ccc5ccccc5c4)[nH]c3c2)cc1 | -7.0% | 1.2% | -3.7% | -5.6% | -1.1%
CCOc1ccc(N2CSC3=C(C#N)C(c4ccco4)CC(=O)N3C2)cc1 (stereo not given) | -10.5% | 14.1µM* | 0.6% | u | u
CN(c1ccccc1)S(=O)(=O)c1cccc(NC(=O)c2ccc3ncsc3c2)c1 | -3.5% | -7.0% | 0.0% | 15.8µM*[quencher] | u
COc1cc(OC)c(OC)cc1/C=N/Nc1nc2ccccc2[nH]1 | -2.3% | u | -5.0% | -21.8% | 0.8%
COc1ccc(N=Nc2ccc(O)c3ncccc23)cc1 | -4.2% | 1.41µM* | 3.5% | -26.0% | u
COc1ccc2c(c1)c1c(c(=O)n(Cc3ccccc3)c(=O)n1CC(=O)Nc1ccccc1OC)n2C | -0.6% | 1.2% | -5.0% | -13.5% | -4.3%
Cc1ccc(C(=O)Nc2nc(=O)n(C(=O)c3ccccc3C)s2)cc1 | -0.7% | 14.1µM* | -1.9% | -22.6% | u
COc1ccc(CCNC(=O)c2cc(Nc3cc(C)cc(C)c3)nc3ccccc23)cc1OC | -2.3% | -10.0% | 3.5% | u | 3.9%
CC(=O)C1=C(C)NC(SCC(=O)c2ccc(Cl)c(Cl)c2)=C(C#N)C1c1ccco1 (stereo not given) | -4.8% | 5.5% | 1.3% | -9.8% | 0.6%
